HepG2 viability: kills HepG2 cells in TGF-b inhibitor counter-screen. HepG2 CAGA-GFP viability, ATP luminescence, 18 h. Potency, µM (highest dose often 46.1 µM), inactives show at the top dose activity change, negative = cytotoxicity, most hits filed as cytotoxic. 410,000 tested, 0.76% active. AID 588856; also: potency is read from the fitted curve at half-maximal effect
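CellTiter-Glo luminescence gave cytotoxicity after 18 hours at 37 degrees C. The cells were HepG2 CAGA-GFP in 1% FBS DMEM, stimulated with 500 pg/mL TGF-beta after compound addition. %Activity was normalised to no-cell wells (complete cell-killing) and DMSO (no toxicity), and curves were fitted and classified.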
TGFb SMAD3 inh: inhibitors of TGF-b signaling; Potency, µM (highest dose often 46.1 µM), without a hit: at the highest dose activity, negative = inhibition, usual class: inhibitors; 410,000 tested, 1.2% active; HepG2 CAGA-GFP TGF-b/SMAD3 reporter, GFP fluorescence, 18 h; TGF-beta stimulated, 500 pg/mL final; AID 588855; also: potency is read from the fitted curve at half-maximal effect; % is scaled to controls: 0 for no effect and ±100 for the full control effect; nearly all actives have a fitted effect of over 65% in size
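First, reporter cells (HEPG2 CAGA-GFP) rested 2 h at 37 degrees C. Next, compounds were pinned in and TGF-beta added to 500 pg/mL final. After 18 h, GFP was imaged per cell and summed per well.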
TDP1 cell noCPT: qHTS for Inhibitors of human tyrosyl-DNA phosphodiesterase 1 (TDP1): qHTS in cells in absence of CPT. DT40 Tdp1-/- hTDP1 cells, no CPT, ATP luminescence, 48 h. Potency, µM (titrated, usually from 46.2 µM), without a hit: top-dose activity change, negative = growth inhibition, most hits filed as inhibitors. 420,000 tested, 15% active; also: potency is read from the fitted curve at half-maximal effect; % is scaled to controls: 0 for no effect and ±100 for the full control effect; nearly all actives have a fitted effect of over 55% in size
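Chicken DT40 Tdp1-/- cells stably complemented with human TDP1 were seeded at 400 cells/well with DMSO in place of 20 nM camptothecin. After compound pinning, cells grew at least 48 hr at 37 °C; viability read by CellTiter-Glo luminescence.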
IL-1B inflam inh: inflammasome signaling inhibition, IL-1 beta readout. THP-1 LPS/ATP IL-1B secretion, AlphaLISA, 16 h; active compounds read low. activity change, % at 57.5 µM. 360,000 tested, 4.7% active. AID 743279; in the data active = activity change below about -50%; inconclusive = mostly about -30% to -49%; also: % is scaled to controls: 0 for no effect and ±100 for the full control effect
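Secreted IL-1B measured by AlphaLISA bead assay after 16 h compound exposure of THP-1 cells; compounds (final up to 57.5 uM) added 1 h before LPS (250 ng/mL) and ATP (1.25 mM) stimulation; lower signal means less secretion.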
TDP1 cell CPT: DT40-hTDP1 cell growth loss with CPT; 420,000 tested, 12% active; chicken DT40 Tdp1-/-;hTDP1 cells + 20 nM CPT, ATP luminescence, 48 h; AID 686979; Potency, µM (highest dose often 46.2 µM), for the others: at the highest dose activity change, negative = growth inhibition, actives largely listed as inhibitors; also: potency is read from the fitted curve at half-maximal effect; % is scaled to controls: 0 for no effect and ±100 for the full control effect; nearly all actives have a fitted effect of over 55% in size
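Chicken DT40 Tdp1-/- cells stably complemented with human TDP1 were seeded at 400 cells/well in medium containing 20 nM camptothecin, exposed to pin-transferred compounds, and grown at 37 °C for at least 48 hr. Viability was read as ATP luminescence.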
S-ASM inh: human S-ASM enzyme inhibition; Potency, µM (series often up to 57.5 µM), for the others: top-dose activity change, negative = inhibition, actives largely listed as inhibitors; 340,000 tested, 0.006% active; AID 504937; placental ASM, HMU-PC fluorogenic substrate, 60 min; also: potency is read from the fitted curve at half-maximal effect
Target sequence (P17405 47-631 limits assumed): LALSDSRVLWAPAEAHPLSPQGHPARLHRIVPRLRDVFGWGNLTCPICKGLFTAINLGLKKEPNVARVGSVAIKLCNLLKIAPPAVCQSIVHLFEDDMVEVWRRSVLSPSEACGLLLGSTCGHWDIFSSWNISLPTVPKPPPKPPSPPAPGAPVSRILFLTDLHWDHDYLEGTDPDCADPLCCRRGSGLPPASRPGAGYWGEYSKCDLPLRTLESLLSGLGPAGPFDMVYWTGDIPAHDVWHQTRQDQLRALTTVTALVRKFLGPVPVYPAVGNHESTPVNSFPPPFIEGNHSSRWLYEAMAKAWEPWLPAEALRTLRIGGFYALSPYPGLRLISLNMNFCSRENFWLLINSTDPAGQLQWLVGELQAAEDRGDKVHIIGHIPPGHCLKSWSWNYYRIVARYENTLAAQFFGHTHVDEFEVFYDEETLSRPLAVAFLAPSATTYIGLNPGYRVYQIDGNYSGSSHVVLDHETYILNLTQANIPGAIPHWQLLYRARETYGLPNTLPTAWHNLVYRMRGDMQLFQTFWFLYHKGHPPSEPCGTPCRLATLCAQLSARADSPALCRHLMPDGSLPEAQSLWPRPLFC
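Human placenta-derived ASM preincubated with compound 10 min at room temperature, then reacted with 9 uM (final) fluorogenic HMU-PC substrate for 60 min at 37 C. Stop solution raises pH to 10; fluorescence read at Ex 386/Em 447 nm.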
* = called active by the depositor; i = inactive; ? = inconclusive; . = no result given; [ ] = remark or other dose. Compounds with a hit are over-represented: about 19% of the library has one in this group of screens. Unless noted, calls follow the shape of the dose curve; as a rule, active = well fitted curve in the direction sought with a large enough effect; inconclusive = small, poorly fitted or top-dose-only effect, or another doubt; inactive = no such curve, though single readings can be large; an effect the other way counts as inactive or inconclusive.

SMILES	HepG2 viability	TGFb SMAD3 inh	TDP1 cell noCPT	IL-1B inflam inh	TDP1 cell CPT	S-ASM inh
COC(=O)c1ccc(Cn2c(SCc3cccc(C)c3)nc3ccncc32)cc1	-34%	?	16µM*	.	?	.
O=C(Nc1ccc(S(=O)(=O)N2CCCCC2)cc1)c1ccncc1	-17%	-20%	?	0	?	6%
Fc1cccc(CSc2nnc3c(n2)[nH]c2ccccc23)c1	-7%	-15%	-8%	0	-20%	0%
COc1ccc(CC(=O)NCC(c2cccs2)S(=O)(=O)c2ccc(C)cc2)cc1 (stereo not given)	-15%	-10%	26µM*	.	?	.
COc1ccc(-c2nnc(Sc3nc4ccccc4o3)c3ccccc23)cc1	13µM*	13µM*	20µM*	-101*	?	-5%
C=CCn1c(SCC(=O)N2CCOCC2)nc2sc3c(c2c1=O)CCCC3	-56%	-10%	18µM*	-77*	?	-3%
COc1ccc(CNC(=O)c2cc3c(s2)-c2c(C)cccc2OC3)cc1	-47%	0%	-6%	.	-8%	.
CC(C)c1ccc(Nc2nc(NCc3ccco3)nc(N3CCOCC3)n2)cc1	-13%	4%	?	-21	?	-9%
Cc1c(Cl)cccc1NC(=O)c1ccc2snnc2c1	-4%	23%	-28%	.	-1%	.
CN(C)CCCn1c(=O)n(C2CCCCC2)c(=O)c2c3c(sc21)CCCCC3	-2%	-1%	-24%	?	?	-1%
O=C(N/N=C/c1c(Cl)cccc1Cl)c1n[nH]c2c1CCCC2	-24%	-3%	12µM*	-13	23µM*	-4%
COc1ccc2nc(C)cc(NCCN3CCOCC3)c2c1	-2%	3%	-20%	?	-3%	15%
Cc1ccccc1OCC(=O)Nc1c2c(nn1C(C)(C)C)CS(=O)(=O)C2	0%	-6%	-10%	i	-9%	4%
Cc1cccc(C)c1OCC(=O)Nc1ccccc1C(=O)N1CCOCC1	0%	-4%	4%	i	8%	4%
Cc1cc(C)n(-c2nc(NCCCN(C)C)c3c4c(sc3n2)CCCC4)n1	-191%	?	?	-28	?	1%
O=C(NC(c1ccccc1)c1ccccc1)C1CCCO1 (stereo not given)	1%	-2%	6%	8	-6%	-1%
Cc1ccccc1CCNC(=O)c1cc(C2CC2)nc2c1cnn2C(C)C	-4%	?	?	-24	21µM*	-8%
COc1cccc(NC(=O)NNC(=O)c2ccc3c(c2)NC(=O)C(C)(C)O3)c1	12%	31%	-7%	11	-5%	-4%
COc1cc(NC(=O)c2c(-c3ccccc3Cl)noc2C)c2ncccc2c1	-20%	-9%	16µM*	11	16µM*	-7%
O=S(=O)(O)c1ccc2c(N=Nc3ccc(S(=O)(=O)O)c4ccccc34)c(O)c(S(=O)(=O)O)cc2c1	1%	-5%	?	.	?	.
COc1ccc(NC(=O)c2ccccn2)cc1S(=O)(=O)N1CCOCC1	-1%	-12%	?	-15	-18%	1%
Cc1ccc(CSc2nc3ccsc3c(=O)n2Cc2ccccn2)cc1	-15%	?	16µM*	?	?	-25%
CCN(CC)CCNC(=O)c1ccc2c(c1)NC(=O)C(CS(=O)(=O)Cc1ccc(F)cc1Cl)N2 (stereo not given)	-36%	-18%	?	.	18µM*	.
COc1ccc(Br)cc1CNC(=O)CCc1nc(-c2ccccc2F)no1	0%	-3%	?	-1	16µM*	0%
O=C(Cn1ccc2cc(S(=O)(=O)N3CCCC3)ccc21)NCCc1ccccc1	4%	0%	23µM*	31	?	2%
